According to PubChem BioAssay (NCI):
Compounds without any hit were thinned out: in the full panel of roughly 83,000, 20% have a hit.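 The endpoint reported here, percent growth, reads 100 for growth as untreated, 0 for no net growth and -100 for all cells dead.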 Active and inactive are the calls of the source. How the source made its calls: active means growth percent below 10; inactive means the rest.

Experiments:
Test in all cases: NCI-60 one-dose screen, 48 h (100 = growth as untreated, 0 = no growth, -100 = all killed)
Conditions in all cases: 10 µM unless noted
[1] = tested on: SK-MEL-2 melanoma
[2] = tested on: EKVX NSCLC
[3] = tested on: SN12C renal
[4] = tested on: UO-31 renal
[5] = tested on: TK-10 renal
[6] = tested on: ACHN renal
[7] = tested on: CAKI-1 renal
[8] = tested on: A498 renal
[9] = tested on: CCRF-CEM leukemia
[10] = tested on: MOLT-4 leukemia
[11] = tested on: SR leukemia
[12] = tested on: RPMI-8226 leukemia
[13] = tested on: OVCAR-8 ovarian
[14] = tested on: OVCAR-5 ovarian
[15] = tested on: OVCAR-4 ovarian
[16] = tested on: SK-OV-3 ovarian
[17] = tested on: IGROV1 ovarian
[18] = tested on: OVCAR-3 ovarian
[19] = tested on: HS 578T breast
[20] = tested on: NCI/ADR-RES ovarian

Measured: growth

C#C[C@]1(O)CC[C@H]2[C@@H]3CC=C4c5sc(-c6ccc(C)cc6)nc5CC[C@]4(C)[C@H]3CC[C@@]21C
inactive: [2] 54% | [3] 59% | [5] 77.4% | [6] 21.5% | [8] 113% | [13] 58.4% | [14] 93.5% | [15] 65.3% | [17] 49.3% | [18] 62% | [20] 56.6%
active: [1] -2.55% | [4] -7.05% | [7] 8.16% | [9] 6.48% | [10] -2.14% | [11] 0.0897% | [12] -27.4% | [16] -7.23% | [19] -26.9%

C#C[C@]1(O)CC[C@H]2[C@@H]3CC=C4c5sc(-c6cccc(O)c6)nc5CC[C@]4(C)[C@H]3CC[C@@]21C
active: [1] -24.6% | [2] 7.48% | [3] -48.6% | [4] -30.4% | [5] 2.76% | [6] -58.7% | [7] -19.9% | [8] -66.9% | [9] -31.8% | [10] -11.8% | [11] 4.31% | [12] -33% | [13] 9.55% | [14] -35% | [15] -47.4% | [16] -18.2% | [17] -3.36% | [18] -65.3% | [19] -37.7% | [20] -12.5%

NC(N)=Nc1ccc(Nc2cccc(Nc3ccc(Cl)c(C(F)(F)F)c3)c2)cn1
inactive: [1] 53.7% | [2] 43.1% | [3] 13.3% | [4] 82.3% | [5] 98% | [6] 78.1% | [7] 41.6% | [8] 58.8% | [10] 12.8% | [12] 13% | [13] 44.7% | [14] 73.8% | [15] 45.4% | [16] 77.6% | [17] 33.4% | [19] 28.4% | [20] 87.5%
active: [9] 5.61% | [11] -31.7% | [18] -30.7%

CCCCc1nc(/C=N/Nc2nc(Nc3ccccc3)nc(Nc3ccc(S(N)(=O)=O)cc3)n2)c(Cl)[nH]1
inactive: [1] 65.8% | [2] 102% | [3] 93.6% | [4] 85.4% | [5] 112% | [6] 100% | [7] 105% | [8] 89.3% | [9] 12.5% | [10] 41.4% | [11] 11.5% | [12] 96.7% | [13] 90% | [14] 102% | [15] 80.6% | [16] 114% | [17] 98.4% | [18] 46.2% | [19] 77.8% | [20] 108%

CCCCCc1ccc(S(=O)(=O)Nc2cc(-c3csc(NC(=O)CN4CCN(C)CC4)n3)ccc2N2CCN(C)CC2)cc1
active: [3] -21.6% | [4] -94.2% | [6] 0.622% | [7] -19.8% | [9] 0.815% | [10] -18.4% | [11] -40.7% | [12] -28.5% | [15] -44.3% | [17] 7.21% | [18] -34.7% | [19] -24.3%
inactive: [1] 37.8% | [2] 55.8% | [5] 134% | [8] 73.1% | [13] 19.5% | [14] 18.4% | [16] 18.2% | [20] 19.1%

O=C1[C@H]2Cc3c([nH]c4ccccc34)[C@@H](c3ccc(Br)cc3)N2C(=O)CN1C1CCN(CC2CCCCC2)CC1
active: [2] -79.2% | [3] -96.9% | [5] -85.2% | [6] -95.1% | [7] -32.9% | [8] -15.4% | [9] -27.9% | [10] -43.5% | [11] -67.6% | [12] -35% | [13] -48.5% | [14] -84.6% | [15] -64% | [17] -82.2% | [18] -90% | [19] -56.4% | [20] -83.8%
inactive: [1] 16.7% | [4] 12.3% | [16] 64.7%

COc1ccc(/C=N/NC2=NC3C(S2)N(C)C(=O)N3C)cc1 (stereo not given)
inactive: [1] 29.9% | [2] 38.5% | [3] 44.3% | [4] 45% | [5] 76.2% | [6] 42.7% | [7] 24% | [9] 15.5% | [10] 20.3% | [12] 10.5% | [13] 35.6% | [14] 50.4% | [15] 75.6% | [16] 28% | [17] 40.9% | [20] 30.7%
active: [8] -17.5% | [11] 6.64% | [18] -17.1% | [19] 0.337%

O=C(O)c1ccc(-n2cc(CNc3cccc(Cl)c3)c(-c3ccc(F)cc3)n2)cc1
inactive: [1] 96.1% | [2] 90.5% | [3] 98.5% | [4] 94.4% | [5] 127% | [6] 89.6% | [7] 89.9% | [8] 72.5% | [9] 94% | [10] 80% | [11] 130% | [12] 89.2% | [13] 96.3% | [14] 112% | [15] 100% | [16] 106% | [17] 102% | [18] 106% | [19] 106% | [20] 97.9%

COc1ccc(N2CCN(C3=C(Cl)C(=O)C(C)=C(C)C3=O)CC2)cc1
inactive: [1] 106% | [2] 116% | [3] 99.3% | [4] 91.4% | [5] 123% | [6] 104% | [7] 91.9% | [8] 108% | [9] 26.1% | [10] 53.7% | [11] 78.6% | [12] 89.4% | [13] 100% | [14] 110% | [15] 99.7% | [16] 96.7% | [17] 103% | [18] 113% | [19] 103% | [20] 101%

Cn1cc(-c2cc(N)n3nc(-c4cn(C)c5ccccc45)cc3n2)c2ccccc21
inactive: [1] 119% | [2] 96% | [3] 88.6% | [4] 85.9% | [5] 99.3% | [6] 94.8% | [7] 94.6% | [8] 77.8% | [9] 24.9% | [10] 49.8% | [12] 18.7% | [13] 85.4% | [14] 114% | [15] 95% | [16] 137% | [17] 104% | [18] 101% | [19] 124% | [20] 91.3%
active: [11] -9.33%

COc1ccccc1N1CCN(C2=CC(=O)C(C)=C(C)C2=O)CC1
inactive: [1] 101% | [2] 101% | [3] 104% | [4] 93.7% | [5] 116% | [6] 110% | [7] 104% | [8] 86.3% | [9] 101% | [10] 93.3% | [11] 119% | [12] 101% | [13] 100% | [14] 107% | [15] 93.2% | [16] 109% | [17] 112% | [18] 110% | [19] 103% | [20] 98.6%

COc1ccc(NC(=O)CSc2nnc(-c3ccc4nc(-c5ccccc5)[nH]c4c3)o2)cc1
inactive: [1] 105% | [2] 94% | [3] 96% | [4] 85.7% | [5] 121% | [6] 102% | [7] 101% | [8] 98% | [9] 91.6% | [10] 83.5% | [11] 91.2% | [12] 79.1% | [13] 101% | [14] 101% | [15] 100% | [16] 108% | [17] 92.9% | [18] 110% | [19] 105% | [20] 101%

Cc1ccc(-n2c(/C=C3\C(=O)Nc4ccccc43)ccc2CO)cc1
inactive: [1] 81% | [2] 79.8% | [3] 88.2% | [4] 65% | [5] 118% | [6] 76.5% | [7] 55.9% | [8] 47% | [9] 54.9% | [10] 43.8% | [11] 46.6% | [12] 69.4% | [13] 94.3% | [14] 104% | [15] 90.1% | [16] 86.8% | [17] 75% | [18] 65.4% | [19] 87.3% | [20] 55.7%

Cn1ccnc1C(=O)/C=C/C=C/c1ccc(C(=O)Nc2ccc(F)cc2)cc1
inactive: [1] 90.8% | [2] 33.4% | [4] 44.3% | [5] 61.2% | [6] 21.9% | [7] 37.2% | [8] 62% | [9] 10.3% | [10] 12.3% | [11] 10.8% | [13] 13.6% | [14] 33.7% | [15] 45.7% | [16] 67.1% | [17] 10.5% | [19] 39.1% | [20] 26.7%
active: [3] 1.94% | [12] -5.49% | [18] 5.1%

COc1c(N2CC3CCCNC3C2)c(F)cc2c(=O)c(C(=O)N/N=C/c3ccccc3)cn(C3CC3)c12 (stereo not given)
active: [11] 8.2%
inactive: [1] 111% | [2] 94.7% | [3] 91.5% | [4] 86.4% | [5] 99.5% | [6] 105% | [7] 91.9% | [8] 74.9% | [9] 78.2% | [10] 79.3% | [12] 73.1% | [13] 99.9% | [14] 107% | [15] 93.1% | [16] 111% | [17] 99.6% | [18] 102% | [19] 97.7% | [20] 104%
